# Laboratory results taken from the supplement of paper PMC4466140.
# B1: unnamed (peptide)
# chain: TTNRGPPPLPPRANV
# Biological target: AgAbp1
# Assay: SPOT peptide array binding signal intensity (averaged, normalized) (arbitrary units (background-subtracted, floor 0; scale differs between SH3 domains)); higher = stronger binding of the SH3 domain to the peptide
# Summary of the method: (§1)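 Spot intensities were captured after detection with anti-GST antibody, an HRP-linked anti-mouse secondary and luminol, and quantified with Genespotter. The probes were GST-fused SH3 domains from four yeast species, produced in E. coli BL21(DE3), purified on glutathione Sepharose and incubated at 10 μg/ml overnight at 4°C on cellulose-bound synthetic 15-mer peptides with cysteines replaced by serines. Binding signal is the normalized, background-subtracted spot intensity averaged over replicates, and its arbitrary units differ between domains.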
row,Binder,SPOT peptide array binding signal intensity
1,B1,2

# Biological target: AgBbc1
# Assay: as above
# Summary of the method: as §1
row,Binder,SPOT peptide array binding signal intensity
1,B1,301

# Biological target: AgBem1-D1
# Assay: as above
# Summary of the method: as §1
row,Binder,SPOT peptide array binding signal intensity
1,B1,53.5

# Biological target: AgBzz1-D1
# Assay: as above
# Summary of the method: as §1
row,Binder,SPOT peptide array binding signal intensity
1,B1,385

# Biological target: AgBzz1-D2
# Assay: as above
# Summary of the method: as §1
row,Binder,SPOT peptide array binding signal intensity
1,B1,144

# Biological target: AgCyk3
# Assay: as above
# Summary of the method: as §1
row,Binder,SPOT peptide array binding signal intensity
1,B1,6

# Biological target: AgFus1
# Assay: as above
# Summary of the method: as §1
row,Binder,SPOT peptide array binding signal intensity
1,B1,≤ 0

# Biological target: AgHof1
# Assay: as above
# Summary of the method: as §1
row,Binder,SPOT peptide array binding signal intensity
1,B1,398

# Biological target: AgHse1
# Assay: as above
# Summary of the method: as §1
row,Binder,SPOT peptide array binding signal intensity
1,B1,35.5

# Biological target: AgLsb1
# Assay: as above
# Summary of the method: as §1
row,Binder,SPOT peptide array binding signal intensity
1,B1,513

# Biological target: AgLsb4
# Assay: as above
# Summary of the method: as §1
row,Binder,SPOT peptide array binding signal intensity
1,B1,4310

# Biological target: AgMyo5
# Assay: as above
# Summary of the method: as §1
row,Binder,SPOT peptide array binding signal intensity
1,B1,394

# Biological target: AgNbp2
# Assay: as above
# Summary of the method: as §1
row,Binder,SPOT peptide array binding signal intensity
1,B1,4.5

# Biological target: AgRvs167
# Assay: as above
# Summary of the method: as §1
row,Binder,SPOT peptide array binding signal intensity
1,B1,1710

# Biological target: AgSho1
# Assay: as above
# Summary of the method: as §1
row,Binder,SPOT peptide array binding signal intensity
1,B1,≤ 0

# Biological target: AgSla1-D1-D2
# Assay: as above
# Summary of the method: as §1
row,Binder,SPOT peptide array binding signal intensity
1,B1,≤ 0

# Biological target: AgSla1-D3
# Assay: as above
# Summary of the method: as §1
row,Binder,SPOT peptide array binding signal intensity
1,B1,4

# Biological target: CaAbp1-D1
# Assay: as above
# Summary of the method: as §1
row,Binder,SPOT peptide array binding signal intensity
1,B1,19

# Biological target: CaAbp1-D2
# Assay: as above
# Summary of the method: as §1
row,Binder,SPOT peptide array binding signal intensity
1,B1,≤ 0

# Biological target: CaBbc1
# Assay: as above
# Summary of the method: as §1
row,Binder,SPOT peptide array binding signal intensity
1,B1,590

# Biological target: CaBem1-D1
# Assay: as above
# Summary of the method: as §1
row,Binder,SPOT peptide array binding signal intensity
1,B1,28

# Biological target: CaBzz1-D1
# Assay: as above
# Summary of the method: as §1
row,Binder,SPOT peptide array binding signal intensity
1,B1,6090

# Biological target: CaBzz1-D2
# Assay: as above
# Summary of the method: as §1
row,Binder,SPOT peptide array binding signal intensity
1,B1,2120

# Biological target: CaCyk3
# Assay: as above
# Summary of the method: as §1
row,Binder,SPOT peptide array binding signal intensity
1,B1,10.5

# Biological target: CaFus1
# Assay: as above
# Summary of the method: as §1
row,Binder,SPOT peptide array binding signal intensity
1,B1,22.5

# Biological target: CaHof1
# Assay: as above
# Summary of the method: as §1
row,Binder,SPOT peptide array binding signal intensity
1,B1,101

# Biological target: CaHse1
# Assay: as above
# Summary of the method: as §1
row,Binder,SPOT peptide array binding signal intensity
1,B1,73

# Biological target: CaLsb1
# Assay: as above
# Summary of the method: as §1
row,Binder,SPOT peptide array binding signal intensity
1,B1,9

# Biological target: CaLsb4
# Assay: as above
# Summary of the method: as §1
row,Binder,SPOT peptide array binding signal intensity
1,B1,4530

# Biological target: CaMyo5
# Assay: as above
# Summary of the method: as §1
row,Binder,SPOT peptide array binding signal intensity
1,B1,6.25

# Biological target: CaNbp2
# Assay: as above
# Summary of the method: as §1
row,Binder,SPOT peptide array binding signal intensity
1,B1,35

# Biological target: CaRvs167
# Assay: as above
# Summary of the method: as §1
row,Binder,SPOT peptide array binding signal intensity
1,B1,1980

# Biological target: CaRvs167-3
# Assay: as above
# Summary of the method: as §1
row,Binder,SPOT peptide array binding signal intensity
1,B1,≤ 0

# Biological target: CaSho1
# Assay: as above
# Summary of the method: as §1
row,Binder,SPOT peptide array binding signal intensity
1,B1,0.5

# Biological target: CaSla1-D1-D2
# Assay: as above
# Summary of the method: as §1
row,Binder,SPOT peptide array binding signal intensity
1,B1,436

# Biological target: CaSla1-D3
# Assay: as above
# Summary of the method: as §1
row,Binder,SPOT peptide array binding signal intensity
1,B1,1.5

# Biological target: ScAbp1
# Assay: as above
# Summary of the method: as §1
row,Binder,SPOT peptide array binding signal intensity
1,B1,12

# Biological target: ScBbc1
# Assay: as above
# Summary of the method: as §1
row,Binder,SPOT peptide array binding signal intensity
1,B1,74

# Biological target: ScBem1-D1
# Assay: as above
# Summary of the method: as §1
row,Binder,SPOT peptide array binding signal intensity
1,B1,6

# Biological target: ScBzz1-D1
# Assay: as above
# Summary of the method: as §1
row,Binder,SPOT peptide array binding signal intensity
1,B1,144

# Biological target: ScBzz1-D2
# Assay: as above
# Summary of the method: as §1
row,Binder,SPOT peptide array binding signal intensity
1,B1,8

# Biological target: ScCyk3
# Assay: as above
# Summary of the method: as §1
row,Binder,SPOT peptide array binding signal intensity
1,B1,1

# Biological target: ScFus1
# Assay: as above
# Summary of the method: as §1
row,Binder,SPOT peptide array binding signal intensity
1,B1,≤ 0

# Biological target: ScHof1
# Assay: as above
# Summary of the method: as §1
row,Binder,SPOT peptide array binding signal intensity
1,B1,272

# Biological target: ScHse1
# Assay: as above
# Summary of the method: as §1
row,Binder,SPOT peptide array binding signal intensity
1,B1,21.5

# Biological target: ScLsb1
# Assay: as above
# Summary of the method: as §1
row,Binder,SPOT peptide array binding signal intensity
1,B1,576

# Biological target: ScLsb2
# Assay: as above
# Summary of the method: as §1
row,Binder,SPOT peptide array binding signal intensity
1,B1,583

# Biological target: ScLsb3
# Assay: as above
# Summary of the method: as §1
row,Binder,SPOT peptide array binding signal intensity
1,B1,6820

# Biological target: ScLsb4
# Assay: as above
# Summary of the method: as §1
row,Binder,SPOT peptide array binding signal intensity
1,B1,3960

# Biological target: ScMyo3
# Assay: as above
# Summary of the method: as §1
row,Binder,SPOT peptide array binding signal intensity
1,B1,492

# Biological target: ScMyo5
# Assay: as above
# Summary of the method: as §1
row,Binder,SPOT peptide array binding signal intensity
1,B1,277

# Biological target: ScNbp2
# Assay: as above
# Summary of the method: as §1
row,Binder,SPOT peptide array binding signal intensity
1,B1,43

# Biological target: ScPex13
# Assay: as above
# Summary of the method: as §1
row,Binder,SPOT peptide array binding signal intensity
1,B1,2050

# Biological target: ScRvs167
# Assay: as above
# Summary of the method: as §1
row,Binder,SPOT peptide array binding signal intensity
1,B1,2870

# Biological target: ScSho1
# Assay: as above
# Summary of the method: as §1
row,Binder,SPOT peptide array binding signal intensity
1,B1,128

# Biological target: ScSla1-D1-D2
# Assay: as above
# Summary of the method: as §1
row,Binder,SPOT peptide array binding signal intensity
1,B1,255

# Biological target: ScSla1-D3
# Assay: as above
# Summary of the method: as §1
row,Binder,SPOT peptide array binding signal intensity
1,B1,15.2

# Biological target: SpAbp1-D1
# Assay: as above
# Summary of the method: as §1
row,Binder,SPOT peptide array binding signal intensity
1,B1,41.5

# Biological target: SpBbc1
# Assay: as above
# Summary of the method: as §1
row,Binder,SPOT peptide array binding signal intensity
1,B1,106

# Biological target: SpBzz1-D1
# Assay: as above
# Summary of the method: as §1
row,Binder,SPOT peptide array binding signal intensity
1,B1,3230

# Biological target: SpBzz1-D2
# Assay: as above
# Summary of the method: as §1
row,Binder,SPOT peptide array binding signal intensity
1,B1,11

# Biological target: SpCyk3
# Assay: as above
# Summary of the method: as §1
row,Binder,SPOT peptide array binding signal intensity
1,B1,16

# Biological target: SpHof1
# Assay: as above
# Summary of the method: as §1
row,Binder,SPOT peptide array binding signal intensity
1,B1,15.2

# Biological target: SpHof1-2
# Assay: as above
# Summary of the method: as §1
row,Binder,SPOT peptide array binding signal intensity
1,B1,42.8

# Biological target: SpHof1-3
# Assay: as above
# Summary of the method: as §1
row,Binder,SPOT peptide array binding signal intensity
1,B1,344

# Biological target: SpHse1
# Assay: as above
# Summary of the method: as §1
row,Binder,SPOT peptide array binding signal intensity
1,B1,≤ 0

# Biological target: SpLsb1
# Assay: as above
# Summary of the method: as §1
row,Binder,SPOT peptide array binding signal intensity
1,B1,1680

# Biological target: SpLsb4
# Assay: as above
# Summary of the method: as §1
row,Binder,SPOT peptide array binding signal intensity
1,B1,4080

# Biological target: SpMyo1
# Assay: as above
# Summary of the method: as §1
row,Binder,SPOT peptide array binding signal intensity
1,B1,853

# Biological target: SpNbp2
# Assay: as above
# Summary of the method: as §1
row,Binder,SPOT peptide array binding signal intensity
1,B1,≤ 0

# Biological target: SpPex13
# Assay: as above
# Summary of the method: as §1
row,Binder,SPOT peptide array binding signal intensity
1,B1,7

# Biological target: SpRvs167
# Assay: as above
# Summary of the method: as §1
row,Binder,SPOT peptide array binding signal intensity
1,B1,2550

# Biological target: SpSla1-D1-D2
# Assay: as above
# Summary of the method: as §1
row,Binder,SPOT peptide array binding signal intensity
1,B1,1

# Biological target: SpSla1-D3
# Assay: as above
# Summary of the method: as §1
row,Binder,SPOT peptide array binding signal intensity
1,B1,≤ 0
